Results taken from the antibiotic and cytotoxicity screens of Wong et al. (2023).
The whole screen tested about 39,000 compounds, of which about 3,300 (8.5%) were called active. This is one part of a sample in which actives are shown more often than they occur.

The compounds below were run on HepG2 (assay: cytotoxicity call (relative viability < 0.9)). Details: 10 µM.
For `C[C@@H]1CCCCO[C@H](CN(C)C(=O)Nc2ccc(F)cc2)[C@@H](C)CN([C@H](C)CO)C(=O)c2cc(NS(=O)(=O)c3ccc(Cl)cc3)ccc2O1`, the cytotoxicity call was “inactive”.
`CCCN(C)C[C@H]1OCCCC[C@H](C)Oc2ccc(NC(=O)Nc3ccc(C(F)(F)F)cc3)cc2C(=O)N([C@@H](C)CO)C[C@H]1C` was tested, and the cytotoxicity call was “active”.
With `O=C(C[C@H]1C=C[C@H](NS(=O)(=O)c2ccccc2)[C@@H](CO)O1)NCc1ccncn1` the cytotoxicity call was “inactive”.
In the case of `C[C@H](CO)N1C[C@H](C)[C@@H](CN(C)Cc2ccc(-c3ccccc3)cc2)Oc2c(NC(=O)CCCCCC(=O)Nc3ccccc3N)cccc2C1=O`, the cytotoxicity call is reported as “active”.
For `Cc1noc(C)c1NC(=O)Nc1ccc2c(c1)C(=O)N([C@H](C)CO)C[C@H](C)[C@H](CN(C)Cc1ccc3c(c1)OCO3)OCCCC[C@@H](C)O2`, the cytotoxicity call was “inactive”.
`COc1ccc([Si](C)(C)[C@H]2[C@H](CCO)O[C@@]3(C(=O)N(Cc4ccccc4)c4ccc(N5C(=O)c6cccc7cccc5c67)cc43)[C@@H]2C)cc1` was tested, and the cytotoxicity call was “active”.
In the case of `COc1ccc(S(=O)(=O)N(C)C[C@H]2OCCCC[C@H](C)Oc3ccc(NC(=O)Nc4ccc(C(F)(F)F)cc4)cc3C(=O)N([C@H](C)CO)C[C@@H]2C)cc1`, the cytotoxicity call is reported as “active”.
`C[C@@H]1CN([C@@H](C)CO)C(=O)c2cc(NC(=O)Nc3ccc4c(c3)OCO4)ccc2O[C@@H](C)CCCCO[C@@H]1CN(C)Cc1ccc2c(c1)OCO2` was tested, and the cytotoxicity call was “inactive”.
In the case of `COCC#Cc1cnc2c(c1)C(=O)N([C@H](C)CO)C[C@@H](C)[C@@H](CN(C)S(=O)(=O)c1cn(C)cn1)O2`, the cytotoxicity call is reported as “inactive”.
With `Cc1noc(C)c1NC(=O)Nc1ccc2c(c1)C(=O)N([C@@H](C)CO)C[C@@H](C)[C@H](CN(C)C(=O)c1ccccc1)OCCCC[C@@H](C)O2` the cytotoxicity call was “inactive”.
With `C#CCCCCCCCCCCC[C@H](O)C[C@H](O)COC(C)=O.C=CCCCCCCCCCCC[C@H](O)C[C@H](O)COC(C)=O` the cytotoxicity call was “inactive”.
In the case of `CC(C)NC(=O)Nc1ccc2c(c1)C(=O)N([C@H](C)CO)C[C@@H](C)[C@@H](CN(C)S(=O)(=O)c1ccccc1)O2`, the cytotoxicity call is reported as “inactive”.
With `COc1ccc(CC(N)C(=O)NC2C(CO)OC(n3cnc4c(N(C)C)ncnc43)C2O)cc1.Cl.Cl` (stereo unspecified) the cytotoxicity call was “active”.
For `OCc1ccc(-c2cccs2)cc1`, the cytotoxicity call was “inactive”.
With `C[C@@H]1CN([C@H](C)CO)C(=O)c2cccc(NS(=O)(=O)c3cn(C)cn3)c2O[C@H]1CN(C)Cc1ccc(C(=O)O)cc1` the cytotoxicity call was “inactive”.
In the case of `COc1ccc(S(=O)(=O)N(C)C[C@H]2Oc3ccc(NC(=O)CCCN(C)C)cc3C(=O)N([C@@H](C)CO)C[C@@H]2C)cc1`, the cytotoxicity call is reported as “inactive”.
In the case of `C[C@H]1CN([C@@H](C)CO)C(=O)c2cc(NC(=O)Nc3ccc(C(F)(F)F)cc3)ccc2O[C@@H]1CN(C)S(C)(=O)=O`, the cytotoxicity call is reported as “inactive”.
With `C[C@H]1CCCCO[C@@H](CN(C)C(=O)Nc2cccc3ccccc23)[C@@H](C)CN([C@@H](C)CO)C(=O)c2cc(NC(=O)C3CCCCC3)ccc2O1` the cytotoxicity call was “inactive”.
With `COc1ccc(NC(=O)Nc2ccc3c(c2)C(=O)N([C@@H](C)CO)C[C@@H](C)[C@H](CN(C)S(=O)(=O)c2ccc(OC)cc2)OCCCC[C@H](C)O3)cc1` the cytotoxicity call was “inactive”.
For `C[C@@H]1[C@@H]([Si](C)(C)F)[C@H](CCO)O[C@@]12C(=O)N(Cc1ccccc1)c1ccc(N(C=O)c3ccccc3)cc12`, the cytotoxicity call was “inactive”.
`O=C(Oc1cc(O)cc2c1C[C@@H](OC(=O)c1cc(O)c(O)c(O)c1)[C@@H](c1cc(O)c(O)c(O)c1)O2)c1cc(O)c(O)c(O)c1` was tested, and the cytotoxicity call was “inactive”.
For `C[C@H]1CCCCO[C@@H](CN(C)Cc2ccncc2)[C@@H](C)CN([C@@H](C)CO)C(=O)c2cc(NC(=O)Nc3cccc4ccccc34)ccc2O1`, the cytotoxicity call was “inactive”.
With `C[C@@H]1CCCCO[C@@H](CN(C)C(=O)C2CCCCC2)[C@@H](C)CN([C@H](C)CO)C(=O)c2cc(NC(=O)Nc3ccc(F)cc3)ccc2O1` the cytotoxicity call was “inactive”.
`COc1ccc(CN(C)C[C@H]2OCCCC[C@H](C)Oc3ccc(NC(=O)CCC(F)(F)F)cc3C(=O)N([C@H](C)CO)C[C@H]2C)cc1` was tested, and the cytotoxicity call was “active”.
For `C[C@H](CO)N1C[C@H](C)[C@@H](CN(C)C(=O)c2ccncc2)OCCCC[C@H](C)Oc2ccc(NS(=O)(=O)c3cn(C)cn3)cc2C1=O`, the cytotoxicity call was “inactive”.
With `C[C@@H]1CCCCO[C@@H](CN(C)C(=O)Nc2ccc3c(c2)OCO3)[C@@H](C)CN([C@@H](C)CO)C(=O)c2cc(NC(=O)Nc3ccc(C(F)(F)F)cc3)ccc2O1` the cytotoxicity call was “inactive”.
In the case of `C[C@H](CO)N1C[C@H](C)[C@@H](CN(C)S(=O)(=O)c2ccc(Cl)cc2)OCCCC[C@H](C)Oc2ccc(NC(=O)c3ccncc3)cc2C1=O`, the cytotoxicity call is reported as “inactive”.
For `C[C@H]1CCCCO[C@@H](CN(C)C(=O)Nc2ccc(F)cc2)[C@@H](C)CN([C@@H](C)CO)C(=O)c2cc(NS(=O)(=O)c3ccccc3)ccc2O1`, the cytotoxicity call was “inactive”.
For `C[C@@H]1CN([C@@H](C)CO)C(=O)c2cccc(NC(=O)Nc3ccccc3)c2O[C@@H]1CN(C)C(=O)Nc1ccc(C(F)(F)F)cc1`, the cytotoxicity call was “inactive”.
In the case of `S=c1[nH]c2ccccc2s1`, the cytotoxicity call is reported as “inactive”.
For `CC(C)CC#Cc1ccc2c(c1)O[C@@H](CN(C)C(=O)Cc1ccncc1)[C@@H](C)CN([C@@H](C)CO)S2(=O)=O`, the cytotoxicity call was “inactive”.
In the case of `C[C@@H]1CCCCO[C@H](CN(C)S(=O)(=O)c2ccc(F)cc2)[C@H](C)CN([C@@H](C)CO)C(=O)c2cc(NS(=O)(=O)c3ccc(Cl)cc3)ccc2O1`, the cytotoxicity call is reported as “active”.
For `C[C@@H]1CN([C@@H](C)CO)C(=O)c2cccc(NS(=O)(=O)c3cn(C)cn3)c2O[C@H]1CN(C)CC1CC1`, the cytotoxicity call was “inactive”.
With `O=C(C[C@H]1C[C@H]2c3cc(NS(=O)(=O)c4ccc(F)cc4)ccc3O[C@H]2[C@@H](CO)O1)NCc1cccnc1` the cytotoxicity call was “inactive”.
`Cc1cc(=O)n2c(C)nnc2[nH]1` was tested, and the cytotoxicity call was “inactive”.
For `Cc1noc(C)c1NC(=O)N(C)C[C@@H]1Oc2c(NC(=O)C3CCOCC3)cccc2C(=O)N([C@H](C)CO)C[C@@H]1C`, the cytotoxicity call was “inactive”.
With `COc1ccc([Si](C)(C)[C@@H]2[C@@H](CC(=O)N(CCO)Cc3ccccc3)O[C@]3(C(=O)N(Cc4ccc(N5CCC5=O)cc4)c4ccccc43)[C@H]2C)cc1` the cytotoxicity call was “inactive”.
